# The source made the active and inactive calls.
# Tests used:
# [1] = tested on: Human papillomavirus type 1a protein E7 (residues 44-93); experiment: small molecules binding HPV E7 44-93 – biochemical, small-molecule microarray, residues 44-93, 635 nm fluorescence, primary screen (AID 1108); details: fluorescence 635 nm, higher = more signal;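 note: E7 fragment applied at 1 µg/mL in TBST for 1 h at 4 C; score combines spot fluorescence with its signal to noise ratio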
# [2] = hepatitis C replication reporter changes, two-sided – Huh7 cells, luciferase reporter, HCV replication inhibitor project, primary screen (AID 1109); details: Huh7 HCV replicon luciferase reporter, 48 h; higher = more signal;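 note: huh7 hepatoma cells harbouring a luciferase neomycin HCV replicon reporter; luciferase luminescence as measure of HCV replicon replication; test concentration not given here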
# [3] = target: Left-right determination factor 2 (Homo sapiens) (UniProt O00292); experiment: small molecules binding LEFTY2 protein – biochemical, small-molecule microarray, 635 nm fluorescence scan, primary screen (AID 1110); details: higher = more signal
# Chain of Left-right determination factor 2 (Homo sapiens) (O00292 whole entry, looked up): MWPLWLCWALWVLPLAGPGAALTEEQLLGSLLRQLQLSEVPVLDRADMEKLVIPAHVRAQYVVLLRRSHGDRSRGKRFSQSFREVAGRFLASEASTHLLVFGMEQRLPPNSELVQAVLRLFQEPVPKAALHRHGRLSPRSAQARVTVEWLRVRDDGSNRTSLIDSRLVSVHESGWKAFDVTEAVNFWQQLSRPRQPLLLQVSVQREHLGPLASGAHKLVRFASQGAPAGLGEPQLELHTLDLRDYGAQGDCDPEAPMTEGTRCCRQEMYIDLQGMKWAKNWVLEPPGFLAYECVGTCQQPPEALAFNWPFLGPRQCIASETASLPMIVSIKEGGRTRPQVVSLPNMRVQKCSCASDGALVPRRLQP
# [4] = target: Calmodulin-1 (Homo sapiens) (UniProt P0DP23); experiment: small molecules binding calmodulin-1 with EGTA – biochemical, small-molecule microarray, Cy5-labelled CALM1, profiling panel (AID 1111); details: Cy5-CALM1 binding fluorescence, higher = more signal;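 note: labelled calmodulin applied in Tris saline Tween buffer holding calcium plus EGTA and DTT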
# [5] = target: Calmodulin-1 (Homo sapiens) (UniProt P0DP23); experiment: small molecules binding Ca-loaded calmodulin-1 – biochemical, small-molecule microarray, Cy5-labelled CALM1, plus calcium, artefact control for SMM control-protein annotation, profiling panel (AID 1112); details: Cy5-CALM1 binding fluorescence, higher = more signal;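 note: score merges spot fluorescence with signal to noise from triplicate slides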
# [6] = probe aWnt5a binding to arrayed compounds – biochemical, biotinylated probe, 635/667 nm fluorescence, primary screen (AID 1113); details: small-molecule microarray, higher = more signal;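 note: score merges 667 nm fluorescence intensity with signal-to-noise per printed feature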
# [7] = probe aShh binding to arrayed compounds – biochemical, biotinylated probe, 635/667 nm fluorescence, primary screen (AID 1114); details: small-molecule microarray, higher = more signal;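 note: probe is biotin-labelled aShh protein from a stem cell growth factor screen; measures binding of labelled protein to compounds printed on the slide; score merges feature fluorescence at 667 nm with signal-to-noise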
# [8] = probe aNog binding to arrayed compounds – biochemical, biotinylated probe, 635/667 nm fluorescence, primary screen (AID 1115); details: small-molecule microarray, higher = more signal;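 note: probe is biotinylated aNog protein used at 0.15 µg/mL for 1 h at 4 C; z-score combines 667 nm fluorescence of each spot with its signal to noise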
# [9] = target: Torsin-1A-interacting protein 1 (Homo sapiens) (UniProt Q5JTV8); experiment: compound microarray binding of lysate hLAP1 – cell lysate, small-molecule microarray, COS7 lysate, 635/667 nm fluorescence, primary screen (AID 1116); details: 635 nm fluorescence, higher = more signal
# Chain of Torsin-1A-interacting protein 1 (Homo sapiens) (Q5JTV8 whole entry, looked up): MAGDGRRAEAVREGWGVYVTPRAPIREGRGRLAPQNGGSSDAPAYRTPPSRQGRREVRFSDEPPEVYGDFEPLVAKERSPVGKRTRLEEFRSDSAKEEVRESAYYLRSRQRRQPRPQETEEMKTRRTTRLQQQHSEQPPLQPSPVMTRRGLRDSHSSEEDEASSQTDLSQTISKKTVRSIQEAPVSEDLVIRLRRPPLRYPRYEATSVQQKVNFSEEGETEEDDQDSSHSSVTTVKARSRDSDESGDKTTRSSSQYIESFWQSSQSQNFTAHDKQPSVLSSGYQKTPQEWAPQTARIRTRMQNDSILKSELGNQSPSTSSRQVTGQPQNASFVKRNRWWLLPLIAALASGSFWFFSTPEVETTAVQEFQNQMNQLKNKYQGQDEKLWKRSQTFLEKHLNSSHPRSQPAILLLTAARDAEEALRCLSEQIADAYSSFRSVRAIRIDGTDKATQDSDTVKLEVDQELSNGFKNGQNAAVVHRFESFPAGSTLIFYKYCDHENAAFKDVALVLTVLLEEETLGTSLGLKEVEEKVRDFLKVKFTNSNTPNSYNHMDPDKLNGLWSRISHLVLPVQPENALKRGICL
# [10] = target: Alpha-bungarotoxin (Bungarus multicinctus) (UniProt P60615); experiment: compounds binding labelled alpha-BTX control protein – biochemical, small-molecule microarray, Alexa647 label, 635/667 nm fluorescence, artefact control for SMM control protein annotation, profiling panel (AID 1117); details: alpha-BTX-A647 binding fluorescence, higher = more signal
# Chain of Alpha-bungarotoxin (Bungarus multicinctus) (P60615 whole entry, looked up): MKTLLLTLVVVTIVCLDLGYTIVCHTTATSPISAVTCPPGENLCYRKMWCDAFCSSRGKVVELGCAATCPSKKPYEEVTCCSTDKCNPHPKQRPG
# [11] = target: Albumin (Bos taurus) (UniProt P02769); experiment: compounds binding labelled BSA control protein – biochemical, small-molecule microarray, Alexa647 label, 635/667 nm fluorescence, artefact control for SMM control protein annotation, profiling panel (AID 1118); details: BSA-A647 binding, fluorescence 635 nm, higher = more signal;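 note: score merges 667 nm emission intensity and signal-to-noise per printed compound spot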
# Chain of Albumin (Bos taurus) (P02769 whole entry, looked up): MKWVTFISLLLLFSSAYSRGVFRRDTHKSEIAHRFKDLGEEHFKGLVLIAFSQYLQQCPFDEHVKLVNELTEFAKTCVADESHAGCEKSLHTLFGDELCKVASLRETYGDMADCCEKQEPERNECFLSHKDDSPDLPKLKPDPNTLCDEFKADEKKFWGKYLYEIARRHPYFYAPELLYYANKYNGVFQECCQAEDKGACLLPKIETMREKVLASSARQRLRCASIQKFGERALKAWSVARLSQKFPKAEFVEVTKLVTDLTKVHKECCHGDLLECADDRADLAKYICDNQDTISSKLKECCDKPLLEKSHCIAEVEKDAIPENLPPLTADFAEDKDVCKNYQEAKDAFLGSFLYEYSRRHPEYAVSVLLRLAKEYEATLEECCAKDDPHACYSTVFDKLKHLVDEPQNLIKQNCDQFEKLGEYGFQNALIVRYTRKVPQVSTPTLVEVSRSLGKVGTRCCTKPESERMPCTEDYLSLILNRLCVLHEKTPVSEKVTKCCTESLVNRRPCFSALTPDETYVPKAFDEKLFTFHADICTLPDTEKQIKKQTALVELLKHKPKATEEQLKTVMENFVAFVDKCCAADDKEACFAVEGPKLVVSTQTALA
# [12] = probe aXIP binding to arrayed compounds – biochemical, NeuroSMM set, 635/667 nm fluorescence, primary screen (AID 1119); details: small-molecule microarray, higher = more signal, called active from +8 up or from −8 down;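 note: probe is the protein aXip251-270 applied at 1 µg/mL to compound-printed slides; binding of probe to printed compounds measured as 667 nm fluorescence plus signal to noise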
# [13] = probe aNOTCH3 binding on compound microarray – biochemical, small-molecule microarray, 635/667 nm fluorescence, primary screen (AID 1120); details: higher = more signal;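 note: probe is a biotin-tagged antibody raised against NOTCH3 rather than NOTCH3 protein; score merges spot fluorescence near 667 nm with spot signal to noise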
# [14] = probe aNOTCH2 binding on compound microarray – biochemical, small-molecule microarray, 635/667 nm fluorescence, primary screen (AID 1121); details: higher = more signal;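 note: score merges feature fluorescence read at 667 nm with its signal to noise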
# [15] = target: Carbonic anhydrase 2 (Homo sapiens) (UniProt P00918); experiment: compounds binding carbonic anhydrase 2 – biochemical, small-molecule microarray, Alexa647-labelled CAII, profiling panel (AID 1122); details: CAII-A647 binding fluorescence, higher = more signal
# [16] = COS7 lysate on small-molecule microarray, probe aHis, 635 nm (AID 1123); details: COS7 cell lysate, fluorescence, higher = more signal;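 note: z-score combines 667nm fluorescence intensity with signal-to-noise per printed compound spot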
# [17] = probe aLAP1 signal on lysate-treated microarray – cell lysate, small-molecule microarray, COS7 lysate, primary screen (AID 1124); details: probe aLAP1, fluorescence, higher = more signal;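 note: lysate comes from COS7 cells expressing LAP1 and is applied at 0.3 µg/mL; score merges spot fluorescence near 667 nm with signal-to-noise over triplicate slides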
# [18] = tested on: Sam68 (KHDRBS1); experiment: compounds binding KHDRBS1 protein – biochemical, small-molecule microarray, 635 nm fluorescence, primary screen (AID 1125); details: higher = more signal;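 note: score merges 667 nm channel intensity with signal to noise over triplicate slides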
# [19] = tested on: Chordin-like protein 2 (CHRDL2); experiment: compounds binding chordin-like 2 – biochemical, small-molecule microarray, 635 nm fluorescence, primary screen (AID 1126); details: fluorescence 635 nm, higher = more signal;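 note: printed compound slides probed with Chrdl2 protein at 4 µg/mL for 1 h at 4 C; score merges 667 nm emission intensity with signal to noise over three replicate slides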
# [20] = target: Concanavalin-A (Canavalia ensiformis) (UniProt P02866); experiment: compounds binding concanavalin A lectin – biochemical, small-molecule microarray, Alexa647 label, 635 nm, artefact control for SMM control protein annotation, primary screen (AID 1127); details: ConA-A647 binding fluorescence, higher = more signal;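 note: z combines 667 nm emission intensity with signal-to-noise across three replicate slides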
# Chain of Concanavalin-A (Canavalia ensiformis) (P02866 whole entry, looked up): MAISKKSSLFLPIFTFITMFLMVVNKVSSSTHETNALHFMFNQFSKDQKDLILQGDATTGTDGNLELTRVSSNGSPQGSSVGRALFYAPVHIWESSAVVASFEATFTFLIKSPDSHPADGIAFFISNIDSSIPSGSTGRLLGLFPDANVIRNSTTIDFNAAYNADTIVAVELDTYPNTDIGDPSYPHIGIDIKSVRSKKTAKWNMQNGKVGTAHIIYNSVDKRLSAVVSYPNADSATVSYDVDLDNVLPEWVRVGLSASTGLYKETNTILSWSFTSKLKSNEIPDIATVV
SMILES,composite z-score [1],z-score [2],composite z-score [3],composite z-score [4],composite z-score [5],composite z-score [6],composite z-score [7],composite z-score [8],composite z-score [9],composite z-score [10],composite z-score [11],composite Z-score [12],composite z-score [13],composite z-score [14],composite z-score [15],composite z-score [16],composite z-score [17],composite z-score [18],composite z-score [19],composite z-score [20]
COc1ccccc1CN1C(=O)c2ccccc2[C@](Cc2ccccc2I)(C(=O)NCCCN(C)C)[C@@H]1c1ccc(CO)cc1,1.35,-3.5,-0.371,-0.167,-0.272,0.134,0.215,1.44,0.549,0.812,0.0893,-0.105 (inactive),-0.243,-0.181,0.475,1.86,2.08,1.3,0.176,1.11
COc1ccc(CCNC(=O)[C@@]2(C)c3ccccc3C(=O)N(Cc3cc(C(F)(F)F)cc(C(F)(F)F)c3)[C@H]2c2ccc(CO)cc2)cc1,1.28,-2.25,0.0779,1.33,-0.228,-0.152,-0.0669,0.242,0.548,-0.183,0.0386,0.793 (inactive),-0.179,-0.161,0.643,2.41,0.558,1.13,0.394,0.308
C=C(COC)C(=O)CC[C@@H](OC(=O)c1cccnc1)c1cccc(OCCO)c1,0.743,-1.64,-0.116,-0.725,-0.89,-0.0731,0.0121,1.09,0.295,-0.101,0.0464,-0.239 (inactive),0.158,-0.107,0.75,0.148,-0.292,0.804,0.423,-0.095
O=C1O[C@H](c2ccccc2)[C@H](c2ccccc2)N2[C@H]1[C@@H](C(=O)NC[C@H](O)c1ccccc1)[C@]1(C(=O)Nc3ccc(C#CCCO)cc31)[C@H]2c1ccccc1OCCO,1.4,-1.47,-0.66,0.548,-0.0628,-0.147,0.149,-0.0503,1.35,2.1,0.695,1.27 (inactive),-0.0581,-0.0666,0.597,2.38,0.728,1.29,-0.189,1.02
CCCCC(O)C1C=CC2C(=O)N(C)C(=O)C2N1Nc1ccccc1 (stereo not given),1.18,-0.413,-0.431,0.259,0.032,0.0044,-0.301,-0.0683,1.02,0.27,0.555,0.267 (inactive),0.138,-0.0708,0.72,2.06,0.182,1.29,-0.107,0.31
O=C1c2ccccc2[C@@]2(Cc3ccccc3N(Cc3ccccc3)C2=O)[C@H](c2ccc(CO)cc2)N1Cc1ccccc1,0.145,-0.173,-1.09,-0.73,0.242,-0.236,-0.153,-0.36,-0.516,-0.114,-0.819,0.225 (inactive),-0.132,-0.125,0.19,-0.137,0.407,-0.42,-0.845,-0.571
O=C1C2C=CC(C(O)c3cccs3)N(Nc3ccccc3)C2C(=O)N1c1ccccc1 (stereo not given),0.407,-1.09,0.253,0.297,-0.971,0.0135,0.0469,0.371,0.403,0.38,0.21,0.353 (inactive),0.0864,-0.0731,0.787,-0.0142,-0.646,-0.0232,0.568,0.0148
C[C@@H](OCc1ccccc1)C1NC(=O)[C@@]23C(=O)N[C@@H](Cc4ccccc4)C2[C@H](C)[C@@]2(C)O[C@H]2C3/C=C/C/C=C\CNC(=O)[C@H](Cc2ccccc2)NC1=O (stereo not given in full),-0.677,-0.963,0.226,-0.629,-1.15,-0.035,-0.304,-0.289,0.252,-0.753,0.126,0.069 (inactive),-0.0026,-0.153,0.618,0.332,-0.149,-0.24,0.665,-0.052
C=CCC(OC(C)=O)[C@@H]1[C@@H](N(Cc2ccc(-c3cccc(C(F)(F)F)c3)o2)C(=O)Cc2ccc(F)cc2)c2cc(OCCCO)ccc2N1C(=O)c1ccc2ccccc2n1 (stereo not given in full),-0.848,-0.937,-0.0009,-0.297,0.195,-0.0462,-0.185,-0.172,0.0265,-0.124,0.671,0.272 (inactive),0.228,-0.0664,-0.0261,0.27,-0.0949,0.388,0.353,-2.02
CCCC[C@@H](O)C1=C(COC)Cn2c(=O)n(-c3ccccc3)c(=O)n2[C@H]1CO,-0.877,1.36,-0.1,-0.97,-0.694,-0.172,-0.2,0.474,0.0334,-0.115,-0.0338,0.0894 (inactive),-0.0967,-0.166,-0.469,-0.162,0.0924,-0.532,-0.0073,-0.698
COCCOC(=O)N1C(=O)[C@@]2(c3cc(C#CC4=CCCCC4)ccc31)[C@H](C(=O)N1CCN(c3ncccn3)CC1)[C@H]1C(=O)O[C@H](c3ccccc3)[C@H](c3ccccc3)N1[C@@H]2c1ccccc1OCCO,1.38,-1.9,0.419,0.936,0.473,-0.0778,-0.19,-0.0845,0.961,0.903,0.768,0.0421 (inactive),0.0433,-0.0928,0.169,1.8,0.35,1.31,0.277,1.11
